The target in assay [1] is Cytochrome P450 2C9 (Homo sapiens) (UniProt P11712). Nature of the assay: qHTS Assay for Inhibitors and Substrates of Cytochrome P450 2C9 (AID 883). Note: % is set by controls: 0 for no effect and ±100 for the full control effect; nearly all actives have a fitted effect of over 60% in size. The procedure, abridged: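 Signal: luciferase luminescence reporting luciferin produced by CYP2C9. Conditions: 10nM enzyme, Luciferin-H 100uM at KM, 25mM KPO4, 37C, 60 min NADPH-driven reaction. Reference: 57uM sulphaphenazole as 100% inhibition.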
On the technique in general: Quantitative high-throughput screening tests each substance at several concentrations.

Assay [2] deals with Cytochrome P450 3A4 (Homo sapiens) (UniProt P08684). Nature of the assay: qHTS Assay for Activators of Cytochrome P450 3A4 (AID 885). Note: nearly all actives have a fitted effect of over 65% in size. The procedure, abridged:
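Steps: enzyme/substrate mix dispensed; compound added, 10 min RT; NADPH regeneration solution added, 60 min RT; luciferin detection buffer stops reaction; 20 min later luminescence measured.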

In assay [3] the target is Cytochrome P450 2D6 (Homo sapiens) (UniProt P10635). Nature of the assay: qHTS Assay for Inhibitors and Substrates of Cytochrome P450 2D6 (AID 891).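 Note: luciferin methyl ether substrate demethylated by CYP2D6 with NADPH regeneration; % is set by controls: 0 for no effect and ±100 for the full control effect; nearly all actives have a fitted effect of over 60% in size.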 The procedure, abridged:
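Human CYP2D6 (5 nM) with 30 uM Luciferin-ME EGE (at Km) in 100 mM KPO4, compound preincubated 10 min, then NADPH regeneration system for 60 min at room temperature. Luciferin read by luminescence; normalized to 1.43 uM quinidine.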

The target of assay [4] is Cytochrome P450 2C19 (Homo sapiens) (UniProt P33261). Nature of the assay: qHTS Assay for Inhibitors and Substrates of Cytochrome P450 2C19 (AID 899). Note: nearly all actives have a fitted effect of over 60% in size. Note: potency is the fitted concentration of half-maximal effect. A digest of the protocol: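 Signal comes from luciferase acting on luciferin released by CYP2C19-mediated hydroxylation of Luciferin-H EGE, 10uM (KM). Assay mix: 5nM enzyme, 50mM KPO4; 60 min at 37C with NADPH regeneration. Data normalized against 57uM ketoconazole.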

Assay [5] addresses Cytochrome P450 3A4 (Homo sapiens) (UniProt P08684). Nature of the assay: qHTS Assay for Inhibitors and Substrates of Cytochrome P450 3A4 (AID 884). Note: potency is the fitted concentration of half-maximal effect; nearly all actives have a fitted effect of over 50% in size. A digest of the protocol:
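20 nM human CYP3A4 with 25 uM Luciferin-PPXE (at KM) in 200 mM KPO4, preincubated 10 min with compound; NADPH regeneration started a 60 min RT reaction. Luciferin detected by luminescence, normalized to 57 uM ketoconazole as full inhibition.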

The structures appear in SMILES notation. Several values for one entry are separate records, joined by “and”; a condition that tells them apart may be missing. Equal entries are not always repeated. Results filed as inconclusive are left out. A structure can be active in one record and inactive in another. Activity calls are given as the source filed them. Calls come from the whole dose curve; as a rule, active = well fitted curve in the direction sought with a large enough effect; inconclusive = small, poorly fitted or top-dose-only effect, or another doubt; inactive = no such curve, though single readings can be large; an effect the other way counts as inactive or inconclusive.

Chain of Cytochrome P450 2C9 (Homo sapiens) (P11712 whole entry, looked up): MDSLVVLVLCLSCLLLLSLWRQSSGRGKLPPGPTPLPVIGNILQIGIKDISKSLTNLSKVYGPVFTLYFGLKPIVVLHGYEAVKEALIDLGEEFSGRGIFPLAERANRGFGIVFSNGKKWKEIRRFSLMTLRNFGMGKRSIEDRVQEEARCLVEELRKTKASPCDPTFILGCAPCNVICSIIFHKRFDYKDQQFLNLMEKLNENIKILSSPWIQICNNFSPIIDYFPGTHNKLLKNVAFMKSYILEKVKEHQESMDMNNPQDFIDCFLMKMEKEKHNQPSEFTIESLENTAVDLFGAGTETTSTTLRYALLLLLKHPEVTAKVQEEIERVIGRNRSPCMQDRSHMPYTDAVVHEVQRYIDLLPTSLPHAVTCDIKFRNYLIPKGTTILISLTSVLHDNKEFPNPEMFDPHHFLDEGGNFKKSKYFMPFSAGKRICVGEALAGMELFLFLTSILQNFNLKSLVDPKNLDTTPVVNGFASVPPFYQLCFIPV
Chain of Cytochrome P450 3A4 (Homo sapiens) (P08684 whole entry, looked up): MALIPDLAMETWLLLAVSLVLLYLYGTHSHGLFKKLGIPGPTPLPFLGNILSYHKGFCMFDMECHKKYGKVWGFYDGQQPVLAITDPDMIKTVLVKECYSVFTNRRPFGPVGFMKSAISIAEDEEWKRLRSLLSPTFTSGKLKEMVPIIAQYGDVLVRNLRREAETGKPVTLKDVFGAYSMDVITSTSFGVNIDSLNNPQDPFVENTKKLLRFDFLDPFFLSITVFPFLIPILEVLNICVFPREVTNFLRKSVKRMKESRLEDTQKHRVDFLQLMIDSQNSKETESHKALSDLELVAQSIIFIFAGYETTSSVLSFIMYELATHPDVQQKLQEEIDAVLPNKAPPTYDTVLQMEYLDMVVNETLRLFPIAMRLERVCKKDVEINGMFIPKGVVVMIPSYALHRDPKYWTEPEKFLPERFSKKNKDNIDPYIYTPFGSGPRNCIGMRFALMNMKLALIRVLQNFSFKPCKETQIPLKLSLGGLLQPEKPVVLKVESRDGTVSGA
Chain of Cytochrome P450 2D6 (Homo sapiens) (P10635 whole entry, looked up): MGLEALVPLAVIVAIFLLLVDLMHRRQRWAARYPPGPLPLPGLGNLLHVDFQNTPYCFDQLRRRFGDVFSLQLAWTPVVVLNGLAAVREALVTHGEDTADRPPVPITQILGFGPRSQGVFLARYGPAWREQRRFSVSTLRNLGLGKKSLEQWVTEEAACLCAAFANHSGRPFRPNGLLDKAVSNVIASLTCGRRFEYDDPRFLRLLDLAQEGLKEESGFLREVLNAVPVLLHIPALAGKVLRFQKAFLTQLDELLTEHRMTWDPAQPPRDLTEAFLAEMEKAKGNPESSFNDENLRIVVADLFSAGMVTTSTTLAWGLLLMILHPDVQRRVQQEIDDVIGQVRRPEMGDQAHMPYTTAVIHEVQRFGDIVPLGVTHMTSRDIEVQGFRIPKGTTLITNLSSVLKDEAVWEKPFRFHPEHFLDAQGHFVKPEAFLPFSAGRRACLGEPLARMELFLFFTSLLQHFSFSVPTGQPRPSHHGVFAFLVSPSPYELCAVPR
Chain of Cytochrome P450 2C19 (Homo sapiens) (P33261 whole entry, looked up): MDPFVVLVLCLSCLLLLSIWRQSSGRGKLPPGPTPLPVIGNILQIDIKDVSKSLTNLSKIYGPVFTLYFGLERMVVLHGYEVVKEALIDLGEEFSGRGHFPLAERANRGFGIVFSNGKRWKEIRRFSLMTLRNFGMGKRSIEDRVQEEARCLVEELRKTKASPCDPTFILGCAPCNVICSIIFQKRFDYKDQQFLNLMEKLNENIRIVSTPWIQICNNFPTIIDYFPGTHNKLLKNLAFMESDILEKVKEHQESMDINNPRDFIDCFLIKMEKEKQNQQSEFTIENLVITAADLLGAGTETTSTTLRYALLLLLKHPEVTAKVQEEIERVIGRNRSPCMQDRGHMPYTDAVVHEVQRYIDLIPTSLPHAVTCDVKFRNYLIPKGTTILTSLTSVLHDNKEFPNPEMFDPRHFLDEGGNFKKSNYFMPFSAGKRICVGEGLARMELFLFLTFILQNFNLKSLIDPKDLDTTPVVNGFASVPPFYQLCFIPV

As to `OCC1OC(C#Cc2ccccc2)C=CC1O` (centres undefined), the Potency result in assay [1] and in assay [3] was “inactive” in each case. Moreover, the activity change, positive = activation in assay [2] is -40.9% [at 11.4 µM] (inactive) and -46.3% [at 11.4 µM] (inactive) and -31.2% [at 11.4 µM] (inactive). Moreover, in assay [4], the Potency result is “inactive and 631 nM (active)”.

`C#CCCCO/N=C1/[C@H]2O[C@@H]2[C@@H](O)[C@H]2[C@H]1CCn1c(=O)n(Cc3cc4c(cc3Cl)OCO4)c(=O)n12`: the Potency entry in assay [1] and in assay [4] was “inactive” each time.

In the case of `C=CCOCC/C=C1/c2ccccc2C(OC)C1C` (centres undefined), the Potency entry in assay [1] was “inactive”. The activity change, positive = activation in assay [2] was -43.5% [at 11.4 µM] (inactive). The Potency in assay [4] was 3.98 µM (active).

On to `CC(=O)OCC1OC(C#Cc2ccc(Br)cc2)C=CC1OC(C)=O` (centres undefined), for which the Potency entry in assay [1], in assay [3] and in assay [4] was “inactive” each time. In addition, the activity change, positive = activation in assay [2] was -46% [at 11.4 µM] (inactive).

For the molecule `CNC(=O)[C@H](C)/C=C/C(NC(=O)OCc1ccccc1)c1ccc(C(=O)OC)cc1` (some centres undefined), in assay [5], the Potency is 7.94 µM (active). In addition, the Potency entry in assay [2] was “inactive”.

Turning to `COC(=O)CNC(=O)[C@@]1(C)C=C[C@@H](Cc2ccccc2)N1C(=O)OC`, in assay [5], the Potency was 12.6 µM (active). Moreover, in assay [2], the Potency entry was “inactive”.

`CCCNC(=O)OC[C@@H]1O[C@H](CCO/N=C(\C)CCN2CCCc3nc(C)c(C)cc32)C=C[C@@H]1Oc1ccc(OC)cc1`: in assay [5], the Potency was 3.98 µM (active). In addition, the activity change, positive = activation in assay [2] is -70.1% [at 11.4 µM] (inactive).

In the case of `N#Cc1ccc(C23CC4(C2)[C@H](CN(Cc2cccnc2)[C@@H]4c2ccccc2)C3c2ccc(C(F)(F)F)cc2)cc1` (some centres undefined), the Potency in assay [5] was 6.31 µM (active). The Potency entry in assay [2] is “inactive”.

Take `CCCNC(=O)OC[C@@H]1O[C@H](CCO/N=C\C[C@H]2C=C[C@H](OC(C)=O)[C@@H](COC(C)=O)O2)C=C[C@@H]1Oc1ccc(OC)cc1`: in assay [5], the Potency was 3.98 µM (active). Moreover, the activity change, positive = activation in assay [2] is -95.4% [at 11.4 µM] (inactive).

For `CCC1=C2CC[C@H]3C(=O)N(CC)C(=O)[C@H]3[C@H]2[C@@]2(Cc3ccccc3)C(=NCc3ccccc3)OC(=O)N2C1=O`, in assay [5], the Potency was 3.16 µM (active). Also, the Potency result in assay [2] is “inactive”.

As for `CCCCCCNC(=O)Nc1ccc(S(=O)(=O)Nc2ccc(CCNC[C@H](O)COc3ccc(O)cc3)cc2)cc1`, the Potency in assay [5] is 7.94 µM (active). For the same molecule, the Potency entry in assay [2] is “inactive”.

Turning to `CO[C@H]1COC(=O)[C@H](C)NC(=O)C/C=C\[C@@H](C)[C@@H](NS(=O)(=O)c2ccc(C)cc2)COC(=O)C/C=C\[C@@H]1C`, the Potency in assay [5] is 3.98 µM (active). For the same molecule, the activity change, positive = activation in assay [2] is -80.3% [at 11.4 µM] (inactive).

Regarding `CCCNC(=O)OC[C@H]1O[C@@H](CCO/N=C2/[C@H]3O[C@@H]3[C@@H](O)[C@H]3[C@H]2CCn2c(=O)n(-c4ccccc4)c(=O)n23)C=C[C@@H]1Oc1ccc(OC)cc1`, the Potency in assay [5] is 3.16 µM (active). Moreover, in assay [2], the activity change, positive = activation is -85.3% [at 11.4 µM] (inactive).

For the molecule `CC(C)c1ccccc1S(=O)(=O)c1cc(N)c2ncccc2c1[N+](=O)[O-]`, the Potency in assay [5] is 1 µM (active). The Potency entry in assay [2] was “inactive”.

Take `COC(=O)C/C=C\[C@@H](C)[C@@H](/C=N\OCC[C@H]1C=C[C@H](OC(C)=O)[C@@H](COC(C)=O)O1)NS(=O)(=O)c1ccc(C)cc1`: the Potency in assay [5] is 3.98 µM (active). The activity change, positive = activation in assay [2] was -95.4% [at 11.4 µM] (inactive).

As for `O=c1oc2ccccc2c2oc3cc(O)c(O)cc3c12`, the Potency in assay [5] is 20 µM (active). In addition, in assay [2], the Potency entry is “inactive”.

As to `C#CCCCO/N=C1/C[C@@H](O)[C@@H](O)[C@@H]2[C@@H]3C(=O)N([C@@H](C)c4ccccc4)C(=O)[C@H]3CC[C@H]12`, the Potency in assay [5] was 3.98 µM (active). The activity change, positive = activation in assay [2] was -89.1% [at 11.4 µM] (inactive).

With `CCC1=C(OC(=O)N(CC)CC)N2C(=O)OC(=NCC3CC3)[C@]2(Cc2ccccc2)[C@H]2C1=CC[C@H]1C(=O)NC(=O)[C@H]12`, the Potency in assay [5] is 2 µM (active). For the same molecule, the Potency entry in assay [2] was “inactive”.

In the case of `C/C(CCN1CCCCc2nc(C)c(C)cc21)=N\O[C@@H](C)CN1CCCCc2nc(C)c(C)cc21`, the Potency in assay [5] is 3.98 µM (active). The activity change, positive = activation in assay [2] is -81.7% [at 11.4 µM] (inactive).

For `S=C=Nc1cccc(NC(=S)NCCCCNC(=S)Nc2cccc(N=C=S)c2)c1`, the Potency in assay [5] is 3.16 µM (active). The Potency entry in assay [2] is “inactive”.

With `CCC1=C2CC[C@H]3C(=O)N(c4ccccc4)C(=O)[C@H]3[C@H]2[C@@]2(Cc3ccccc3)C(=NCCc3c[nH]c4ccccc34)OC(=O)N2C1=O`, the Potency in assay [5] was 1.26 µM (active). In addition, the Potency entry in assay [2] was “inactive”.

For `CCC1=C(OC(=O)N(CC)CC)N2C(=O)OC(=NCC(=O)OC)[C@]2(C)[C@H]2C1=CC[C@H]1C(=O)N(CC(=O)OC)C(=O)[C@H]12`, in assay [5], the Potency is 10 µM (active). Further, in assay [2], the Potency result was “inactive”.

`C=CC[C@@H]1C=C[C@H](O/N=C(\C)CCN2CCc3nc(-c4ccccc4)c(-c4ccccc4)cc3C2)[C@H](CO)O1`: the Potency in assay [5] is 3.98 µM (active). Further, the activity change, positive = activation in assay [2] is -81.8% [at 11.4 µM] (inactive).

Take `CNC1=C(Br)C(=O)c2ccncc2C1=O`: in assay [5], the Potency is 1.26 µM (active). Further, the Potency entry in assay [2] was “inactive”.

Turning to `c1ccc(C2[C@H]3CN(CC4CCCCC4)[C@H](c4ccccc4)C34CC2(c2cccnc2)C4)cc1` (some centres undefined), the Potency in assay [5] was 12.6 µM (active). The Potency result in assay [2] is “inactive”.

`CCC1=C(OC(=O)N(CC)CC)N2C(=O)OC(=NCC3CC3)[C@]2(C)[C@H]2C1=CC[C@H]1C(=O)N(C)C(=O)[C@H]12`: the Potency in assay [5] was 10 µM (active). The Potency entry in assay [2] was “inactive”.

For the molecule `Cc1ccc(S(=O)(=O)N[C@H]2COC(=O)C/C=C\[C@@H](C)[C@H](NS(=O)(=O)c3ccc(C)cc3)COC(=O)C/C=C\[C@H]2C)cc1`, the Potency in assay [5] is 3.16 µM (active). Also, in assay [2], the activity change, positive = activation is -62.5% [at 11.4 µM] (inactive).

Take `CCC1=C(OC(=O)N(CC)CC)N2C(=O)OC(=NCC3CC3)[C@]2(C)[C@H]2C1=CC[C@H]1C(=O)NC(=O)[C@H]12`: the Potency in assay [5] is 10 µM (active). For the same molecule, in assay [2], the Potency result is “inactive”.

`Cn1c(=O)c(C(=O)COC(=O)c2cc(-c3ccco3)nc3ccccc23)c(N)n(Cc2ccccc2)c1=O`: the Potency in assay [5] was 12.6 µM (active). Moreover, the Potency result in assay [2] is “inactive”.

As to `COC(=O)c1ccc(C(/C=C/[C@@H](C)C(=O)N[C@H](C)CO)NC(=O)OCc2ccccc2)cc1` (some centres undefined), the Potency in assay [5] was 15.8 µM (active). The Potency entry in assay [2] is “inactive”.

As for `CCC1=C2CC[C@H]3C(=O)N(C)C(=O)[C@H]3[C@H]2[C@@]2(Cc3ccccc3)C(=NCC(=O)OC)OC(=O)N2C1=O`, the Potency in assay [5] was 10 µM (active). For the same molecule, the Potency entry in assay [2] is “inactive”.

With `CCC1=C2CC[C@H]3C(=O)N(C)C(=O)[C@H]3[C@H]2[C@@]2(Cc3ccccc3)C(=NCCOC)OC(=O)N2C1=O`, in assay [5], the Potency was 10 µM (active). In addition, the Potency result in assay [2] was “inactive”.

These data come from PubChem BioAssay (NCATS).
